Compound activity from PubChem.
hgDAF-12 ag – H. glycines DAF-12 receptor agonists, primary screen, cell-based, luminescence, HEK293, GAL4 fusion, UAS-luciferase; HEK293 GAL4-hgDAF12 UAS-luciferase reporter, agonist luminescence; normalized to butyrate control; activation, % at 6.8 µM; 370,000 compounds, 1.8% hits;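 active = activation above a cutoff set at the mean of all screened compounds plus 3 SD, cut at about 10% in these data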
hcDAF12 agonist – H. contortus DAF-12 nuclear receptor activators, primary screen, cell-based, luminescence, HEK293, lit1-tk-luc reporter; AID 652067, 2013; activation, % at 6.8 µM; HEK293 hcDAF-12 lit1-tk-luc reporter; 0% DMSO, 100% Δ7-dafachronic acid; 370,000 compounds, 1.4% hits;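 active = activation above the mean of all tested compounds plus 3 SD, cut at about 5.5% in these data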
AHR act – AHR activators, primary screen, cell-based, luminescence, luciferase reporter, human. Aryl hydrocarbon receptor (Homo sapiens), P35869. AHR-responsive luciferase reporter cells. activation, % at 5 µM. 320,000 compounds, 2.5% hits; in the data active = activation above about 47%
ssDAF12 agonist – S. stercoralis DAF-12 nuclear receptor activators, primary screen, cell-based, luminescence, HEK293, GRIP1 co-expression, lit1-tk-luc; HEK293 ssDAF-12/GRIP1 lit1-tk-luc reporter; % of 3 µM dafachronic acid response; 370,000 compounds, 1% hits; AID 652126, 2013; activation, % at 6.8 µM;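 active = activation above the mean over all tested compounds plus 3 SD, cut at about 0.9% in these data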
DAX1 inh-1 – DAX1 (NR0B1) inhibitors, primary screen, cell-based, HEK293, Gal4-DAX1, luciferase luminescence | 340,000 compounds, 0.99% hits | HEK293 Gal4-DAX1 luciferase reporter | AID 504766, 2011 | Nuclear receptor subfamily 0 group B member 1 (Homo sapiens), P51843 | inhibition, % at 6.75 µM;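 active = inhibition above the mean over all tested compounds plus 3 SD, cut at about 4.2% in these data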;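 also: inhibition shows as a rise in luminescence from relieved DAX1 repression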
DAX1 inh-2 – DAX1 (NR0B1) inhibitors on StAR promoter, primary screen, cell-based, luminescence, SF-1 (NR5A1), full-length DAX-1; HEK293T StAR-luciferase reporter, SF-1/DAX-1 repression relief; inhibition, % at 6.8 µM; 370,000 compounds, 1.1% hits; AID 652010, 2013;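 active = inhibition above the mean over all tested compounds plus 3 SD, cut at about 3.6% in these data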;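 also: higher inhibition means more luminescence from relief of DAX-1 repression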
DAX1 conf – DAX1 (NR0B1) inhibitors relieving SF-1 repression, confirmation, cell-based, luminescence, HEK293T, full-length DAX-1, SF-1 activated StAR promoter; shares compounds with DAX1 inh-2; AID 652134, 2013; inhibition, % at 6.8 µM; 2,400 compounds, 87% hits; HEK293T StAR-promoter luciferase reporter, SF-1/DAX-1 repression;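 active = inhibition above the average of every tested compound plus 3 SD, cut at about 3.8% in these data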
Target sequence (P51843 whole entry, looked up): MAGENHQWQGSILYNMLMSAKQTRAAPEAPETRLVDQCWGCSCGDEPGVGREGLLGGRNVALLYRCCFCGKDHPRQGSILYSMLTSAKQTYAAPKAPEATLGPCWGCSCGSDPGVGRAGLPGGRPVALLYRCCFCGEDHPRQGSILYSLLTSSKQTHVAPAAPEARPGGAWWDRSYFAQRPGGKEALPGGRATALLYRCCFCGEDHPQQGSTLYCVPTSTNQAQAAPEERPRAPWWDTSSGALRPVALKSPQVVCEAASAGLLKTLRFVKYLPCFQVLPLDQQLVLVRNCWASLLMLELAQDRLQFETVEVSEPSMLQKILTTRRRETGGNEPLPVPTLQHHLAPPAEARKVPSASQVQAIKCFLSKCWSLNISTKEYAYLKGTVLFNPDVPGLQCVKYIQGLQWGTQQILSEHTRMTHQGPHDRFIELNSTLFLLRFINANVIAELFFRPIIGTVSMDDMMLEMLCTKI
SF1 mutant ctr – StAR reporter signal changes without DAX1, counter-screen for DAX1 inhibitor project, cell-based, luminescence, AF-2 mutant SF-1, transactivation; shares compounds with DAX1 inh-2; HEK293 StAR-luciferase, SF-1 AF2 mutant; inhibition, % at 6.8 µM; 2,400 compounds, 78% hits; AID 652136, 2013;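 active = inhibition above the mean of all tested compounds plus 3 SD, cut at about 3% in these data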
A number is an active result; n = inactive; x = no result given. The list is not random: actives were taken first. Their share in the collection is about 5.7%.

SMILES	hgDAF-12 ag	hcDAF12 agonist	AHR act	ssDAF12 agonist	DAX1 inh-1	DAX1 inh-2	DAX1 conf	SF1 mutant ctr
COc1ccc(-c2csc(N3C(=N)SCC3=O)n2)cc1	13.1	6.4	n	n	n	6.9	16.3	7.4
CCN(CC)CCNC(=O)C1(O)c2cc(Br)ccc2NC(=O)N1c1c(F)cccc1F (stereo unspecified)	n	n	n	n	n	n	x	x
O=S(=O)(Nc1cccc(-c2ccc(N3CCCCCC3)nn2)c1)c1ccccc1F	n	n	n	n	n	5.8	6.1	n
COC(=O)CSc1nc2cc(C)ccc2cc1C#N	12.2	n	n	1.2	4.4	5.0	18.1	9.3
CCN1CCN(c2ccc(S(=O)(=O)N3CCCCC3)cc2NC(=O)/C=C/c2ccc(Cl)cc2)CC1	n	n	x	n	n	4.8	n	n
O=[N+]([O-])c1ccc(Cl)c(S(=O)(=O)Nc2cccc(-c3ccc(N4CCOCC4)nn3)c2)c1	n	n	n	n	n	5.5	9.5	4.5
CC(C)N(C(=O)[C@H]1C[C@H](CC(=O)NCCN2CCOCC2)C(=O)N2CCc3c([nH]c4ccc(Cl)cc34)[C@]12C)C(C)C	n	n	x	n	n	5.5	n	n
COc1ccc(C2CCCN2C(=S)Nc2cccc(C)c2C)cc1OC (stereo unspecified)	n	n	n	n	n	n	x	x
CCOC(=O)c1c(C)[nH]c(C(=O)OCc2ccc(F)cc2)c1C	n	n	x	n	n	5.7	7.5	5.8
Cc1cc(NC(=O)NC(=O)c2ccccc2F)no1	n	n	n	n	n	5.2	8.7	n
CC(C)C[C@@H](CN1CCC[C@@H]1CN1C(=S)NC[C@@H]1Cc1ccc(O)cc1)N1C[C@H](Cc2ccc(O)cc2)N(CCc2ccccc2)C1=S	n	n	x	n	x	4.7	n	n
O=C1Nc2ccccc2-c2nnnn2C1N1CCCC1 (stereo unspecified)	n	n	x	n	x	n	x	x
Cc1ccc(C(=O)Nc2cc(C(F)(F)F)ccc2-n2cncn2)o1	n	n	n	n	n	n	x	x
C/C(=N\NC(=O)c1ccccn1)C12CC3CC(CC(C3)C1)C2	13	n	n	n	n	5.8	5.6	3.3
CN(C)CCN1CCN(C2CN(C3CCCCC3)S(=O)(=O)C2)CC1 (stereo unspecified)	n	n	x	n	x	n	x	x
CCOC(=O)c1sc(=NC(=O)c2ccc(F)cc2)n(C)c1C	n	6.0	n	n	n	6.8	15	7.4
O=C(CSc1cccc2cccnc12)OCC(=O)c1ccc(Br)cc1	n	n	n	n	n	n	x	x
N#CC(=C(O)COC(=O)CCCNC(=O)c1ccc(Cl)cc1)c1nc2ccccc2[nH]1	n	n	x	n	n	n	x	x
Cn1cnc2cc(NC(=O)c3cccs3)ccc21	n	n	n	n	5.7	4.6	3.8	3.7
O=C(NCC1CCCO1)c1ccc(-c2ccccc2Cl)o1 (stereo unspecified)	13	n	n	n	n	7.3	11	6.0
CCOC(=O)CNC(=O)c1cc(OC)cc(OC)c1	n	n	n	n	n	n	x	x
Cc1ccc(C(=O)Nc2ncccc2O)o1	n	n	n	n	n	6.0	5.4	n
O=C(Nc1nc(-c2ccc(F)cc2)cs1)C1CCN(C(=O)c2ccc(F)cc2)CC1	n	n	n	n	n	n	x	x
